Measured values from PubChem BioAssay (EPA / NIEHS).
Records with an inconclusive call do not appear. Activity calls are given as the source filed them. The calls were made as follows, unless noted: active = hit-call score of the fitted dose curve at least 0.9, where 1 is the maximum; inactive = score below 0.9.

What was measured:
[1] = ATG_DR4_LXR_CIS: Attagene CIS-FACTORIAL HepG2 Assay for human Liver X Receptor (LXR), DR4 submotif (AID 2282929); conditions: HepG2 Attagene DR4 cis-reporter, mRNA transcription; actives raise or lower the signal
Method in brief: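 Measures endogenous transcription factor activity via a DR4-driven reporter transcript in human HepG2 cells. Compounds incubated 24 h; mRNA quantified by RT-PCR and capillary electrophoresis, analysed as gain or loss of signal versus DMSO.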

[2] = biological target: Hepatocyte nuclear factor 3-beta (Homo sapiens) (UniProt Q9Y261); assay: ATG_FoxA2_CIS: Attagene CIS-FACTORIAL HepG2 Assay for human Forkhead box A2 (FOXA2) (AID 2282942); conditions: HepG2 cis-reporter transcription factor activity, 24 h; actives raise or lower the signal
Sequence of Hepatocyte nuclear factor 3-beta (Homo sapiens) (Q9Y261 whole entry, looked up): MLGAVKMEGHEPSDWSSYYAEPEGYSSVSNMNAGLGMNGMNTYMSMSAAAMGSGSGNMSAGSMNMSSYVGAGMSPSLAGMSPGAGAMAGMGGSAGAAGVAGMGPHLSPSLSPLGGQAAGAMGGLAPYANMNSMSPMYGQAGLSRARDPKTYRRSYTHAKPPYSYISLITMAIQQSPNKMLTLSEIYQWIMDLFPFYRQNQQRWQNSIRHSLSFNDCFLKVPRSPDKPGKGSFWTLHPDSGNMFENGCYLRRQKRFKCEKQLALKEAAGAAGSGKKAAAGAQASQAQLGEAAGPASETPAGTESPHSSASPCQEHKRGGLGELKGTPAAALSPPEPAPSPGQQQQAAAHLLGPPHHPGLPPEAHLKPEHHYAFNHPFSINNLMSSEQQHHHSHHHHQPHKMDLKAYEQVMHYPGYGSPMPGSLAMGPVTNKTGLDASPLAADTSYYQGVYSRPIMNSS
Method in brief: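 In transiently transfected human HepG2 cells, promoter-driven reporter mRNA levels after 24 h chemical exposure are determined via RT-PCR with capillary electrophoresis. DMSO serves as baseline for bidirectional fitting.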

[3] = biological target: Hypoxia-inducible factor 1-alpha (Homo sapiens) (UniProt Q16665); assay: ATG_HIF1a_CIS: Attagene CIS-FACTORIAL HepG2 Assay for human Hypoxia Inducible Factor 1 (HIF1A) (AID 2282951); conditions: HepG2 Attagene cis-factorial HIF1a reporter transcription; actives raise or lower the signal
Sequence of Hypoxia-inducible factor 1-alpha (Homo sapiens) (Q16665 whole entry, looked up): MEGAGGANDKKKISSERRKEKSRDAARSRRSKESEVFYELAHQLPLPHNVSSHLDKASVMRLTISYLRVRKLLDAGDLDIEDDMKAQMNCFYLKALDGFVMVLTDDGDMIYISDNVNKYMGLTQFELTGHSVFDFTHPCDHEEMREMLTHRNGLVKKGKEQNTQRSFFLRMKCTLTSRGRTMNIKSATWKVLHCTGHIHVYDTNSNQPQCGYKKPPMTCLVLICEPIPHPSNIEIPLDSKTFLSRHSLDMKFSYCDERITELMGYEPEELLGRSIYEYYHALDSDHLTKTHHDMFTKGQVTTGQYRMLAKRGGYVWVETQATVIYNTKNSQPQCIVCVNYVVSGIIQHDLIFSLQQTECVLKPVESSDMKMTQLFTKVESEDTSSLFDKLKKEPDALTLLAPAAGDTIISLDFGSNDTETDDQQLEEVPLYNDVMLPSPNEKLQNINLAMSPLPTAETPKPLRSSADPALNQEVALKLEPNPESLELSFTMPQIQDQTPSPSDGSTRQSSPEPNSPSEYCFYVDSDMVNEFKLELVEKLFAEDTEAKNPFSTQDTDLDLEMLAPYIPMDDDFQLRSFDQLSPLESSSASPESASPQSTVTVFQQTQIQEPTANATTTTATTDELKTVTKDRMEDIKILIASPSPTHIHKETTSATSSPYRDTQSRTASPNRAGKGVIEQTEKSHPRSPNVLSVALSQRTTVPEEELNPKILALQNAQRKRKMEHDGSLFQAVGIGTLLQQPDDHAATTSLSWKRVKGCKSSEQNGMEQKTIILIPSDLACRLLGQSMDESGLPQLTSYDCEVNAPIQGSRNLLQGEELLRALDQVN
Method in brief: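 In this multiplexed cell assay, HepG2 cells bearing transfected cis reporters are dosed for 24 h and reporter mRNA is read by RT-PCR plus capillary electrophoresis; signal increases and decreases are both scored against DMSO.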

[4] = biological target: Heat shock factor protein 1 (Homo sapiens) (UniProt Q00613); assay: ATG_HSE_CIS: Attagene CIS-FACTORIAL HepG2 Assay for human Heat Shock Transcription Factor 1 (HSE) (AID 2282953); conditions: HepG2 HSE cis-reporter, Attagene RNA transcription; actives raise or lower the signal
Method in brief: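 Endogenous transcription factor activity in transiently transfected HepG2, read as reporter mRNA by RT-PCR with fluorescent capillary electrophoresis after 24 h. Gain or loss of signal fitted versus DMSO baseline.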

[5] = ATG_RORE_CIS: Attagene CIS-FACTORIAL HepG2 Assay for human RAR-related Orphan Receptor Element (RORE) (AID 2282959); conditions: HepG2 Attagene cis-factorial RORE reporter, mRNA; actives raise or lower the signal
Method in brief: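 Fluorescence intensity of reporter-specific cDNA fragments, separated by capillary electrophoresis, gives the signal. Source: HepG2 liver cells transiently transfected with cis-element reporters and exposed 24 h; DMSO-normalized bidirectional fit.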

[6] = biological target: Signal transducer and activator of transcription 3 (Homo sapiens) (UniProt P40763); assay: ATG_STAT3_CIS: Attagene CIS-FACTORIAL HepG2 Assay for human Signal Transducer and Activator of Transcription 3 (STAT3) (AID 2282963); conditions: HepG2, Attagene cis-factorial STAT3 reporter transcription; actives raise or lower the signal
Sequence of Signal transducer and activator of transcription 3 (Homo sapiens) (P40763 whole entry, looked up): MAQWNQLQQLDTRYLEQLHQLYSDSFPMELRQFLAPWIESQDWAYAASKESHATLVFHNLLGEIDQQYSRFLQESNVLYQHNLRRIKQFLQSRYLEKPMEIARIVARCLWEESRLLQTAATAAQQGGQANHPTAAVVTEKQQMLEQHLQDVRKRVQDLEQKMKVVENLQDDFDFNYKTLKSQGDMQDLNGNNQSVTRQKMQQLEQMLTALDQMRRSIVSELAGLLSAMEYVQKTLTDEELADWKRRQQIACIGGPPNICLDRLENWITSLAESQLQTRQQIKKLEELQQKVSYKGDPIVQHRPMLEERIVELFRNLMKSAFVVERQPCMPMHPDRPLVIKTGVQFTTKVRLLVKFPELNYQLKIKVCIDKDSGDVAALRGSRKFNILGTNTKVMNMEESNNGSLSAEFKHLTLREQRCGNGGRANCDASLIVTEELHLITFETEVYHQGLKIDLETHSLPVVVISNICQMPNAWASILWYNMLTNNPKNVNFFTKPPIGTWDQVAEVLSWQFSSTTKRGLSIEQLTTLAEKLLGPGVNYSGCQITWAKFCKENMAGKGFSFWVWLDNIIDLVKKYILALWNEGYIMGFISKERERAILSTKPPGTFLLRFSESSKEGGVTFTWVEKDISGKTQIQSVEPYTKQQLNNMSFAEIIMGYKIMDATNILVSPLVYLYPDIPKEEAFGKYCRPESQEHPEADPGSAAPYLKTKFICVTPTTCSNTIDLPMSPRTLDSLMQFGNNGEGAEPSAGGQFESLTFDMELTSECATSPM
Method in brief: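 HepG2, MRTU-transfected, 24 h dosing. RNA → RT → PCR → FAM label → HpaI → CE. Bidirectional fit vs DMSO.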

[7] = ATG_TCF_b_cat_CIS: Attagene CIS-FACTORIAL HepG2 Assay for human T-Cell-Factor with beta-catenin (TCF/b-cat) (AID 2282965); conditions: HepG2 TCF/beta-catenin cis-reporter transcription, actives raise or lower the signal
Method in brief: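 In this cis-format system, transfected HepG2 cells report endogenous transcription factor activity. Readout after 24 h exposure is reporter transcript abundance from RT-PCR and capillary electrophoresis, analysed for gain or loss of signal versus DMSO.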

[8] = ATG_TAL_CIS: Attagene CIS-FACTORIAL HepG2 Assay for human TAL Basal Promoter (AID 2282966); conditions: HepG2 Attagene cis-factorial TAL promoter reporter; actives raise or lower the signal;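 also: background control endpoint measuring basal TAL promoter reporter mRNA not a specific factor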
Method in brief: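 After 24 hours of chemical exposure, transfected HepG2 cells yielded RNA that was converted to 6-FAM-labelled, HpaI-digested reporter fragments for capillary electrophoresis. Values derive from bidirectional fitting against DMSO controls.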

[9] = ATG_TGFb_CIS: Attagene CIS-FACTORIAL HepG2 Assay for human Transforming Growth Factor (TGF) (AID 2282967); conditions: HepG2 Attagene CIS TGFb reporter, mRNA transcription; actives raise or lower the signal
Method in brief: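 Endogenous TGFB1-linked transcription factor activity read as reporter mRNA via RT-PCR and capillary electrophoresis, 24 h after dosing transiently transfected HepG2 cells. Gain or loss of signal fitted relative to DMSO.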

[10] = ATG_VDRE_CIS: Attagene CIS-FACTORIAL HepG2 Assay for human Vitamin D Receptor Element (VDRE) (AID 2282968); conditions: HepG2 VDRE cis-reporter transcription, actives raise or lower the signal
Method in brief: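 Steps: transfect HepG2 with multiple reporter transcription units; dose chemicals 24 h; isolate RNA; RT-PCR; label with 6-FAM primer extension; HpaI digest; capillary electrophoresis. Curves fitted both directions against DMSO.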

[11] = biological target: X-box-binding protein 1 (Homo sapiens) (UniProt P17861); assay: ATG_Xbp1_CIS: Attagene CIS-FACTORIAL HepG2 Assay for human X-box Binding Protein 1 (XBP1) (AID 2282972); conditions: HepG2 XBP1 cis-element reporter, Attagene multiplex; actives raise or lower the signal
Sequence of X-box-binding protein 1 (Homo sapiens) (P17861 whole entry, looked up): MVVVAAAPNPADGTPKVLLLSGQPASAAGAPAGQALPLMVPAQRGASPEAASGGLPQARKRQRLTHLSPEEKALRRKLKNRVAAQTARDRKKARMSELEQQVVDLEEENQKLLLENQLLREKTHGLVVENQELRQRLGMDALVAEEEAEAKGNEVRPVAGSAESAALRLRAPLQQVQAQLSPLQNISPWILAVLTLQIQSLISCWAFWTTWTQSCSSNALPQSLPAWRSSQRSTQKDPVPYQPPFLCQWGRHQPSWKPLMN
Method in brief: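 Human hepatoma HepG2, cis-element reporter system, 24 h treatment; mRNA quantified by RT-PCR/CE fluorescence; fit relative to DMSO.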

[12] = biological target: Transcriptional activator Myb (Homo sapiens) (UniProt P10242); assay: ATG_Myb_CIS: Attagene CIS-FACTORIAL HepG2 Assay for human Myeloblastosis (Myb) Proto-Oncogene Transcription Factor (AID 2282986); conditions: HepG2 Attagene CIS-FACTORIAL Myb reporter transcription; actives raise or lower the signal
Sequence of Transcriptional activator Myb (Homo sapiens) (P10242 whole entry, looked up): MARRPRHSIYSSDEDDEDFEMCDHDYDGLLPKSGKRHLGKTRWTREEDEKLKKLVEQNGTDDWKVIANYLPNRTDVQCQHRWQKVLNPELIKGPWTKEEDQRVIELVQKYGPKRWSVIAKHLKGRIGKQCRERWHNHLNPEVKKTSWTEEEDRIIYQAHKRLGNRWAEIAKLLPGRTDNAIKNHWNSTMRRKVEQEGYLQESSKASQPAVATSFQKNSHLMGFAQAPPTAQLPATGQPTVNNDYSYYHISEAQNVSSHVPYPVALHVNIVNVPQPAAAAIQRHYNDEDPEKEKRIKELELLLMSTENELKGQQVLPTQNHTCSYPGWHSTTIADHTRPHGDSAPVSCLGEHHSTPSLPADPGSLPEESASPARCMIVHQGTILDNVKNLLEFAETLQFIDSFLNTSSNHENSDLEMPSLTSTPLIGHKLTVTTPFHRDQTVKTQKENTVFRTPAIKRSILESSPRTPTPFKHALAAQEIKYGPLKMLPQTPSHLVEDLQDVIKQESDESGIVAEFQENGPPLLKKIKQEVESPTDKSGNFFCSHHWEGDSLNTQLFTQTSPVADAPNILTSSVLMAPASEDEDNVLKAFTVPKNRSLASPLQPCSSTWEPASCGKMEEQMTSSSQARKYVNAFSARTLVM
Method in brief: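 Fluorescence signals from capillary electrophoresis of RT-PCR-amplified reporter cDNA give the read-out. Cells: HepG2 transfected with multiple cis-regulated reporter units. Exposure lasts 24 hours; DMSO defines baseline for gain or loss of signal.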

[13] = biological target: Nuclear respiratory factor 1 (Homo sapiens) (UniProt Q16656); assay: ATG_NRF1_CIS: Attagene CIS-FACTORIAL HepG2 Assay for human Nuclear Respiratory Factor 1 (NRF1) Orphan Gene (AID 2282987); conditions: HepG2 NRF1 cis-element reporter, Attagene multiplex; actives raise or lower the signal
Sequence of Nuclear respiratory factor 1 (Homo sapiens) (Q16656 whole entry, looked up): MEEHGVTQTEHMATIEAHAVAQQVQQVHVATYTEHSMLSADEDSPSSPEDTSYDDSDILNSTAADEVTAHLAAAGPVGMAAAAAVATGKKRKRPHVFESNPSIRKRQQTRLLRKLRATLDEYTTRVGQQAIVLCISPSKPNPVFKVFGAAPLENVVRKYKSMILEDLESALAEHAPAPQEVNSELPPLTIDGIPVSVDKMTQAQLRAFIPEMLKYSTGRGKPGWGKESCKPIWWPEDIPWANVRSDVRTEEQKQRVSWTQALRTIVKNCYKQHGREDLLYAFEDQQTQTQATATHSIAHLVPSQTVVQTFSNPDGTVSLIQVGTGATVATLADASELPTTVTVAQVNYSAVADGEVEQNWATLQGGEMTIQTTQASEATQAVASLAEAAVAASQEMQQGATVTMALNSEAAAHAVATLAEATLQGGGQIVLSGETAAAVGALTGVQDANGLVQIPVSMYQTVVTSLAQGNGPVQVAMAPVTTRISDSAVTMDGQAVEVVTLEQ
Method in brief: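 Transcriptional reporter readout, one component of a 52-endpoint multiplexed HepG2 panel. Exposure 24 h; mRNA detected via RT-PCR and fluorescent capillary electrophoresis; fitting in both directions against DMSO.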

[14] = biological target: Myc proto-oncogene protein (Homo sapiens) (UniProt P01106); assay: ATG_Myc_CIS: Attagene CIS-FACTORIAL HepG2 Assay for human Myelocytomatosis (Myc) Proto-Oncogene Transcription Factor (AID 2282990); conditions: HepG2, Attagene cis-reporter transcription factor activity; actives raise or lower the signal
Sequence of Myc proto-oncogene protein (Homo sapiens) (P01106 whole entry, looked up): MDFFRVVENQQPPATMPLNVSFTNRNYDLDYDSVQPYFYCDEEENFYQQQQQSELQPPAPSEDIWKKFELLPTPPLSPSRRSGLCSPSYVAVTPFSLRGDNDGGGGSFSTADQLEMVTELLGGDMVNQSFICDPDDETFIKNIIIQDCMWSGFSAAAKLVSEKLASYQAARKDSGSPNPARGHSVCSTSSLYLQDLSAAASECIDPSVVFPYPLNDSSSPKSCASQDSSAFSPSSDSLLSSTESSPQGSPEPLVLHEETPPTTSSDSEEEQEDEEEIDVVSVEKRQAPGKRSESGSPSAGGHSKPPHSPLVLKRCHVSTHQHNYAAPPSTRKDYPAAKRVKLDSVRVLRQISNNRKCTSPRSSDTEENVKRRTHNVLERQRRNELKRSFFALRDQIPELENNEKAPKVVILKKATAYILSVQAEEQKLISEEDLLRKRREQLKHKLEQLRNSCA
Method in brief: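 DMSO-normalised, bidirectionally fitted reporter mRNA signal. HepG2 cells transfected with cis reporter constructs, treated 24 h; transcripts detected by RT-PCR, 6-FAM primer extension and CE.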

[15] = ATG_NRF2_ARE_CIS: Attagene CIS-FACTORIAL HepG2 Assay for human Nuclear Factor Erythroid 2 Related Factor 2 (NFR2) response to Antioxidant Response Elements (ARE) (AID 2282992); conditions: HepG2 Attagene ARE/NRF2 reporter, transcription factor activity; actives raise or lower the signal;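 as to AC50: reporter mRNA level measured by RT-PCR and capillary electrophoresis fluorescence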
Method in brief: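 Fluorescence intensity of reporter-specific cDNA fragments, separated by capillary electrophoresis, reflects mRNA induction in transfected HepG2 cells at 24 h. Activity is fitted bidirectionally, DMSO serving as baseline.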

[16] = ATG_Oct_MLP_CIS: Attagene CIS-FACTORIAL HepG2 Assay for human Octamer-Binding Transcription Factor (Oct) (AID 2282993); conditions: HepG2 Attagene cis-factorial Oct reporter, mRNA; actives raise or lower the signal
Method in brief: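 Readout is reporter transcript level from RT-PCR with fluorescent primer extension and capillary electrophoresis, fitted in both directions against DMSO. Transfected HepG2 reporter units report endogenous factor activity after 24 h dosing.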

[17] = biological target: Cellular tumor antigen p53 (Homo sapiens) (UniProt P04637); assay: ATG_p53_CIS: Attagene CIS-FACTORIAL HepG2 Assay for human p53 Transcription Factor (AID 2282994); conditions: HepG2 p53 cis-element reporter, Attagene mRNA; actives raise or lower the signal
Sequence of Cellular tumor antigen p53 (Homo sapiens) (P04637 whole entry, looked up): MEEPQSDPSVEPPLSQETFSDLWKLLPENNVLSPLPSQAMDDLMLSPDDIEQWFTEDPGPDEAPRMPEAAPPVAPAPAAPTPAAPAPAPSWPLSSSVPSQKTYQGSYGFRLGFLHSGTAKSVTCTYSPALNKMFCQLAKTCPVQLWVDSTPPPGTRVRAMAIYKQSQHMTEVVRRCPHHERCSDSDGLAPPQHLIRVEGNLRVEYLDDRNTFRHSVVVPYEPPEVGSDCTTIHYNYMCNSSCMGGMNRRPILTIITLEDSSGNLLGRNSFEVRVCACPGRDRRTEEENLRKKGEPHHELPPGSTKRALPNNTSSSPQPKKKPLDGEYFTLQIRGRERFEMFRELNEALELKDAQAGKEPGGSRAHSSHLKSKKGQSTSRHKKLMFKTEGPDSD
Method in brief: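 Transiently transfected HepG2 (multiple cis reporter transcription units); exposure 24 h; reporter RNA via RT-PCR, 6-FAM extension, 2 h HpaI digest at 37 C, CE detection; DMSO baseline.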

[18] = biological target: Nuclear receptor subfamily 1 group I member 2 (Homo sapiens) (UniProt O75469); assay: ATG_PXR_TRANS: Attagene TRANS-FACTORIAL HepG2 Assay for human Pregnane X Receptor (PXR) (AID 2283008; active = hit-call score of the fitted dose curve at least 0.9, where 1 is the maximum)
Sequence of Nuclear receptor subfamily 1 group I member 2 (Homo sapiens) (O75469 whole entry, looked up, the tested form may be a part): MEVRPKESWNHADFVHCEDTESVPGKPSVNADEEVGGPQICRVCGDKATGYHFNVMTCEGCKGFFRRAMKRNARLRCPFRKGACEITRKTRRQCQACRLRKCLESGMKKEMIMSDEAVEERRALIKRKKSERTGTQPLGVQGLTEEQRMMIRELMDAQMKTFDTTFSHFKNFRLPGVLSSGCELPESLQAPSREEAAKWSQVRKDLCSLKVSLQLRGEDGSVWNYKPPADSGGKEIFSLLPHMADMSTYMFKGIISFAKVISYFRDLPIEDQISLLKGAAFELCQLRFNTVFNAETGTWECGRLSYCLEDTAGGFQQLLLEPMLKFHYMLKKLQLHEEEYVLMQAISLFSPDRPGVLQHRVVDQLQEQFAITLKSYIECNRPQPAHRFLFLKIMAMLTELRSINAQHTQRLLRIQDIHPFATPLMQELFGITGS
Method in brief: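 Transient HepG2 transfectants carrying multiplexed reporter transcription units; PXR activity read through a Gal4 chimera. 24 h exposure. RT-PCR/CE fluorescence; upward curve fit referenced to DMSO.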

[19] = ATG_XTT_Cytotoxicity: Cytotoxicity Assessment in the Attagene TRANS-FACTORIAL HepG2 Assay (AID 2283584; active = hit-call score of the fitted dose curve at least 0.9, where 1 is the maximum)
Method in brief: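 Cells: human HepG2, transiently transfected with MRTU reporter constructs. Exposure 24 h. Readout: XTT, cell number. Baseline/neg ctrl DMSO; loss-of-signal scored.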

[20] = ATG_AP_1_CIS: Attagene CIS-FACTORIAL HepG2 Assay for human Activator Protein 1 (AP-1) (AID 2282931); conditions: HepG2 Attagene cis-factorial AP-1 reporter mRNA; actives raise or lower the signal
Method in brief: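 Bidirectional concentration-response fitting against DMSO controls. Underlying signal: reporter mRNA from cis-promoter constructs in transiently transfected HepG2, measured after 24 h by RT-PCR and capillary electrophoresis.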

Measured: AC50

CN(C)N=Nc1ccccc1
inactive: [1] | [2] | [3] | [4] | [5] | [6] | [7] | [8] | [9] | [10] | [11] | [12] | [13] | [14] | [16] | [17] | [18] | [19]
active: [15] 177 µM

CC[N+](CC)(CC(=O)Nc1c(C)cccc1C)Cc1ccccc1
inactive: [1] | [2] | [3] | [5] | [6] | [7] | [8] | [9] | [11] | [12] | [13] | [14] | [15] | [18] | [19]

O=C(C(=O)c1ccccc1)c1ccccc1
active: [18] 11.3 µM
inactive: [1] | [2] | [3] | [4] | [6] | [7] | [8] | [9] | [10] | [11] | [12] | [13] | [14] | [15] | [16] | [17] | [19]

CC(C)(C)NC(=O)[C@@H]1CN(Cc2cccnc2)CCN1C[C@@H](O)C[C@@H](Cc1ccccc1)C(=O)N[C@H]1c2ccccc2C[C@H]1O
inactive: [20] | [3] | [4] | [6] | [7] | [8] | [9] | [10] | [11] | [12] | [13] | [14] | [15] | [17] | [19]
